Among the data in PubChem BioAssay (NCI) are growth values, retold here.

About 83,000 compounds went through this panel and 20% of them were active in at least one assay; those are over-represented in the sample as a whole.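 48-hour exposure, single concentration, 96-well plates; percent growth endpoint where 0 means no net growth. Active: below 10.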 Unmarked numbers belong to inactive results. Activity calls are given as the source filed them.

The test system of this experiment is ACHN renal. The experiment can be described thus: NCI-60 one-dose screen, 48 h (100 = growth as untreated, 0 = no growth, -100 = all killed). As to conditions: 10 µM unless noted.
Take `CC(=O)OC[C@]12CC[C@@H]([C@@H](C)c3nnc(-c4ccncc4)o3)[C@@H]1[C@H]1CC[C@@H]3[C@@]4(C)CC[C@H](OC(C)=O)C(C)(C)[C@@H]4CC[C@@]3(C)[C@]1(C)CC2`: the growth was 80.8%. Then `CCN(CC)c1ccc(/C=N/NC(=O)Cc2ccc(Nc3ccnc(C(F)(F)F)c3)cc2)c(O)c1`, with 19.4%. Then `Cc1cc2c(cc1C)N(C(=O)CCl)CC(=O)N2`, with -8.11% (active); and `C#CC#CC#CC#CC#CC#CC#CC#CC[C@@H]1OC[C@@H](COC(=O)O[C@@H](C(=O)O[C@H]2C[C@@]3(O)[C@@H](OC(=O)c4ccccc4)[C@@H]4[C@]5(OC(C)=O)CO[C@@H]5C[C@H](O)[C@@]4(C)C(=O)[C@H](OC(C)=O)C(=C2C)C3(C)C)[C@@H](NC(=O)c2ccccc2)c2ccccc2)O1`, with 26.5%. Then `CCN1C(=O)N(CC)C2C1NN=c1s/c(=C\c3cnc(C)n3C)c(=O)n12` (stereo not given), with 34.3%.

On to `C/C=C(\C)C(=O)N[C@H]1C(O)C[C@]2(C)C3CC[C@@]4(C)C(CC[C@@H]4C(C)N(C)C)C3CCC2C1O` (stereo not given in full), for which the growth is 60.4%.

Regarding `C#Cc1cccc(Nc2nc(C)nc3cc(NC(=O)CCl)ccc23)c1`, the growth is -92% (active). For `CSc1nn2c(-c3ccc4ccccc4c3)ccnc2c1C#N`, the growth is 16%. The figure for `CCN(CC)CCCOc1ccc2ncnc(Nc3ccc(Oc4cccc(C(F)(F)F)c4)c(Cl)c3)c2c1` is -13.4% (active). The figure for `O=C1/C(=C\c2ccccn2)c2ccccc2N1c1c(Cl)cccc1Cl` is 19.6%; for `CCOC(=O)c1c(C)c2c(n1Cc1ccccc1)CSCC2=O` it is 10.6% [100 µM]; for `O=C(CN1CCN(c2cc3c(cc2F)c(=O)c(C(=O)O)cn3C2CC2)CC1)N/N=C/c1ccco1` it is 98.1%. The figure for `Clc1ccc(-c2cc(-c3ccccc3)nc(NCCNc3ccnc4cc(Cl)ccc34)n2)cc1` is 10.1%; for `N#C/C(=C\C=C\c1ccc(-c2cc(Cl)ccc2Cl)o1)c1nc2ccccc2s1` it is 90.5%; for `COc1cc(OC)c(C(=O)C(CN(C)C)CN(C)C)cc1OC` it is -87.6% (active). In the case of `CCn1cc(CNc2ccc(C(=O)Nc3cc4cc(OC)c(OC)cc4c(C)n3)cc2)cn1`, the growth is 60.8%.

`N#Cc1c(-c2ccccc2)nc(SCc2nnc(-c3ccc(Cl)cc3)o2)[nH]c1=O`: the growth is 109%. Then `O=P(O)(O)OCC1OC(n2cnc3c(NCc4ccco4)ncnc32)C(O)C1O` (stereo not given), with 4.1% (active). The figure for `CCN(CC)CCCN1C(=O)c2c(c(C)c3c(oc4ccc(O)cc43)c2C)C1=O` is 25.9%; for `O=[N+]([O-])c1ccc(-c2cn3nc(-c4c[nH]c5ccccc45)sc3n2)cc1` it is 96.8%; for `Cc1nc2ccccc2c(/C=C/c2ccccc2)c1C(=O)/C=C/c1ccccc1` it is 17.4%.

Turning to `O=C1Nc2c(C(=O)O)cccc2/C1=N/c1n[nH]c(=S)s1`, the growth was 78%.

As for `CC(=O)Oc1ccc(OC(C)=O)c2ccccc12`, the growth is 75.7%. The figure for `COC(=O)/C=C1/SC(=Nc2ccc([N+](=O)[O-])cc2)N(CCc2c[nH]c3ccc(O)cc23)C1=O` is 53.4%.

With `[2H]C([2H])([2H])Oc1ccc(F)cc1/C=C/C(=O)/C=C(/C=C/c1cc(F)ccc1OC([2H])([2H])[2H])OB(F)F`, the growth was 54.5%. The figure for `Nc1c(C(=O)Nc2cccc(Cl)c2)sc2nc3c(cc12)CCCC3` is 94.4%; for `NS(=O)(=O)c1ccc(C(=O)NN2C(=O)c3c(Br)c(Br)c(Br)c(Br)c3C2=O)cc1` it is 106%. Then `Cc1c(Cl)cccc1C(=O)Nc1nc2c(s1)CN(C(=O)c1ccc(C(F)(F)F)cc1)CC2`, with 25.3%; and `CCCCCN(CCCCC)CC(O)c1cc(C)c2ccc3cc(C(C)C)ccc3c2c1` (stereo not given), with -77.8% (active); and `CCC1S/C(=N\N=C(\C)c2cc3cc(Cl)ccc3o2)N(c2ccccc2)C1=O` (stereo not given), with 103%. The figure for `CN1C(=O)/C(=C/c2ccc(C(=O)Nc3ncc(Cc4cccc(Cl)c4)s3)cc2)SC1=S` is 33.2%; for `O=C(NCc1cccc(CNC(=O)Nc2nc3ccccc3[nH]2)c1)Nc1nc2ccccc2[nH]1` it is 70.2%; for `COc1ccc(Cn2cc3c(c2-c2ccccc2)CCc2cnoc2-3)cc1` it is 46.6%. As to `Cc1ccc(CNc2c3ccccc3nc3ccccc23)cc1`, the growth is 14%. The figure for `FC(F)(F)c1ccc(Cn2cc(CSc3nc4ccccc4s3)nn2)cc1` is 101%; for `COc1cc(OC)c2sc(-c3ccc(-n4cncc4-c4cc(OC)c(OC)c(OC)c4)cc3)nc2c1` it is 70.2%; for `C#CCn1cnc2cnc(Nc3cccc(NC(=O)C=C)c3)nc21` it is 75.3% [6.25 µM]. Then `CC(=O)/C(=C/c1ccc([N+](=O)[O-])cc1)C(=O)c1ccccc1`, with 83.8%.

Consider `CCOC(=O)/C=C1\S/C(=N\Nc2cc(=O)[nH]c3ccccc23)N(c2ccccc2)C1=O`, for which the growth was 102%. Then `Cc1ccc(/C=C/C(=O)c2ccc(-n3cc(CN4CCN(c5cc6c(cc5F)c(=O)c(C(=O)O)cn6C5CC5)CC4)nn3)cc2)cc1`, with 89.8%.
